Screens from PubChem.
D3 ag – activates the human D3 dopamine receptor; D3R DiscoveRx beta-arrestin cells, luminescence, 90 min; 410,000 compounds, 0.58% hits; max activation, %; P35462; in the data active means max activation above about 30%; further: 0% is about no effect
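Agonist mode: compounds and dopamine controls were applied to plated cells for 90 min at 37 degrees C after an overnight attachment at 1500 cells/well. Luminescent read-out followed 30 - 60 minutes at room temperature with DiscoveRx detection reagent.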
TDP1 cell CPT – growth inhibition of DT40 Tdp1-/-;hTDP1 cells with camptothecin (screen for TDP1 inhibitors); chicken DT40 Tdp1-/-;hTDP1 cells + 20 nM CPT, ATP luminescence, 48 h; Potency, µM (titrated, usually from 46.2 µM), without a hit: at the highest dose activity change, negative = growth inhibition, hits mostly inhibitors; 420,000 compounds, 12% hits; further: potency means the concentration at half of the fitted maximal effect; on the % scale 0 is the no-effect control and ±100 the full control effect; nearly all actives have a fitted effect of over 55% in size
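Chicken DT40 Tdp1-/- cells stably complemented with human TDP1 were seeded at 400 cells/well in medium containing 20 nM camptothecin, exposed to pin-transferred compounds, and grown at 37 °C for at least 48 hr. Viability was read as ATP luminescence.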
TDP1 cell noCPT – qHTS for Inhibitors of human tyrosyl-DNA phosphodiesterase 1 (TDP1): qHTS in cells in absence of CPT; DT40 Tdp1-/- hTDP1 cells, no CPT, ATP luminescence, 48 h; Potency, µM (titrated, usually from 46.2 µM), inactives show top-dose activity change, negative = growth inhibition, usual class: inhibitors; 420,000 compounds, 15% hits; AID 686978, 2013; further: potency means the concentration at half of the fitted maximal effect; on the % scale 0 is the no-effect control and ±100 the full control effect; nearly all actives have a fitted effect of over 55% in size
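Chicken DT40 Tdp1-/- cells complemented with human TDP1, screened without camptothecin (DMSO vehicle only), 400 cells/well. Compounds pin-transferred, cells incubated at 37 °C for at least 48 hr. Growth read as ATP-dependent luminescence (CellTiter-Glo, 30 min at RT).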
ClpP mod – qHTS Assay for Activators of ClpP; Potency, µM (titrated, usually from 57.5 µM), without a hit: at the top dose activity change, negative = active; 340,000 compounds, 1.9% hits; purified B. subtilis ClpP, FRET peptide cleavage, 20 min; active means well fitted falling curve with a large enough effect; inconclusive means small, poorly fitted or top-dose-only effect; inactive means no such curve, though single readings can be large or run the other way; further: potency means the concentration at half of the fitted maximal effect; the source files actives as falling curves though it sought activators and does not explain the sign; nearly all actives have a fitted effect of over 65% in size
Target sequence (P80244 whole entry, looked up): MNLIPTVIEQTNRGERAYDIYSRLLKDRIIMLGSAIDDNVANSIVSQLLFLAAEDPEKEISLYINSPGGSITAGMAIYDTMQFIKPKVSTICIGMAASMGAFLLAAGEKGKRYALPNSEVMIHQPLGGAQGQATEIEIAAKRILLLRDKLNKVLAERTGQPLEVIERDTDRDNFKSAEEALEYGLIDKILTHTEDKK
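FRET quenching reversal measured ClpP activation: 10 microg/mL B. subtilis ClpP at pH 8 with the FRET-FV decapeptide, read at 430 nm after 320 nm excitation. The 20-min minus 0-min signal was scaled between DMSO/no-enzyme wells and ADEP (5.8 microM final).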
D3 antag – D3 dopamine receptor (human) antagonism; P35462; D3R cells, DiscoveRx beta-arrestin luminescence, antagonist mode; stronger effect = lower value; max response, negative = inhibition, %; 360,000 compounds, 2.5% hits; in the data active means max response below about -50%; inconclusive means no clear call, values can overlap the other calls; further: on the % scale 0 is the no-effect control and ±100 the full control effect
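Cells expressing the human receptor were seeded at 1500 cells/well, incubated overnight at 37 degrees C in 5% CO2, then exposed to library compounds with dopamine controls for 90 minutes at 37 degrees C before luminescent detection.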
IL1B secr inh – inhibitors of inflammasome signaling (IL-1 beta secretion) | THP-1 LPS/ATP IL-1B secretion, AlphaLISA, 16 h; stronger effect = lower value | 360,000 compounds, 4.7% hits | activity change, % at 57.5 µM | AID 743279; in the data active means activity change below about -50%; inconclusive means mostly about -30% to -49%; further: on the % scale 0 is the no-effect control and ±100 the full control effect
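THP-1 cells pretreated 1 hr with compounds (up to 57.5 uM final), then stimulated with LPS (250 ng/mL final) plus ATP (1.25 mM final); secreted IL-1B measured by AlphaLISA after 16 hr, decreased signal indicating inhibition.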
* = called active by the depositor. A selection: hits, their analogues and other compounds. The true share with any hit is near 21%. Unless noted, the call rests on the fitted dose curve; in most records, active means well fitted inhibition curve with a large enough effect; inconclusive means small, poorly fitted or top-dose-only effect; inactive means flat fitted curve, though single readings scatter.

Results for COc1ccc2oc(-c3ccc(C)c(NC(=O)c4cccnc4)c3)nc2c1 ?
D3 ag: 5; TDP1 cell CPT: -14%; TDP1 cell noCPT: 1%; ClpP mod: 4%

What do the screens show for `COc1ccc(/C=C/C(=O)N(C(C)C)C(C)C)cc1Br`?
D3 ag: -2; TDP1 cell CPT: inconclusive; TDP1 cell noCPT: 13µM*; ClpP mod: 0%; D3 antag: 8; IL1B secr inh: -26

Results for COc1ccc(OC)c2c(C)cc(N3CCN(C(=O)c4ccc(C)cc4)CC3)nc12 ?
D3 ag: 2; TDP1 cell CPT: -4%; TDP1 cell noCPT: -20%; D3 antag: 4; IL1B secr inh: 23

What do the screens show for `CCSC(=Nc1ccccc1)N1CCOCC1`?
D3 ag: 4; TDP1 cell CPT: 1%; TDP1 cell noCPT: 3%; D3 antag: -17

Results for NNC(=O)C1C(O)CCC2CN3CCc4c([nH]c5ccccc45)C3CC21 (stereo not drawn) ?
D3 ag: -14; TDP1 cell CPT: -7%; TDP1 cell noCPT: -4%; ClpP mod: -16%; D3 antag: inconclusive; IL1B secr inh: -6

How did CN1CCCN(Cc2ccccc2C(F)(F)F)CC1 do in these assays?
D3 ag: -6; TDP1 cell CPT: -13%; TDP1 cell noCPT: inconclusive; ClpP mod: -4%; D3 antag: -84*; IL1B secr inh: -23

How did CC(C)c1ccc(N(C(=O)c2csnn2)C(C(=O)NC2CCCC2)c2cccnc2)cc1 (stereo not drawn) do in these assays?
D3 ag: 4; TDP1 cell CPT: -13%; TDP1 cell noCPT: -26%; D3 antag: 12; IL1B secr inh: 21

How did Cc1nn(-c2ccccc2)c(C)c1/C=N/n1cnnc1 do in these assays?
D3 ag: 0; TDP1 cell CPT: 21%; TDP1 cell noCPT: 2%; D3 antag: 13; IL1B secr inh: 43

What do the screens show for `Cc1ccc(C2c3[nH]c4ccccc4c3CCN2C(=O)c2ccc(N(C)C)cc2)cc1` (stereo not drawn)?
D3 ag: -10; TDP1 cell CPT: 21µM*; TDP1 cell noCPT: 21µM*; ClpP mod: -19%

Results for CS(=O)(=O)N(CC(=O)NCC1CCCO1)c1cccc(Cl)c1 (stereo not drawn) ?
D3 ag: 3; TDP1 cell CPT: 4%; TDP1 cell noCPT: -15%; D3 antag: -8; IL1B secr inh: 23

Results for Nc1ccc(-c2ncc(-c3ccccc3)o2)cc1 ?
D3 ag: 7; TDP1 cell CPT: -1%; TDP1 cell noCPT: inconclusive; D3 antag: 6; IL1B secr inh: -59*

Results for C=CCn1c(=N)n(CC(=O)c2ccc(Br)s2)c2ccccc21 ?
D3 ag: -5; TDP1 cell CPT: inconclusive; TDP1 cell noCPT: 18µM*; ClpP mod: 0%; D3 antag: -8; IL1B secr inh: -74*

Results for Cc1cccc(CCN2C(N(C)C)=NC[C@@H]2CC(C)C)c1 ?
D3 ag: -15; TDP1 cell CPT: inconclusive; TDP1 cell noCPT: inconclusive; ClpP mod: -1%; D3 antag: inconclusive; IL1B secr inh: -1

How did O=C1OC[C@@H]2CCCN2C(=O)[C@@H](CC(=O)N(CCO)Cc2ccccc2)C/C=C\CC[C@H]1Cc1ccc(F)cc1 do in these assays?
D3 ag: -14; TDP1 cell CPT: inconclusive; TDP1 cell noCPT: inconclusive; ClpP mod: 0%; D3 antag: -14; IL1B secr inh: -12
